The source of these data is PubChem BioAssay.

Values without a mark were called inactive. No rule for the calls is given here.

The target of the assay is Pantothenate synthetase (Mycobacterium tuberculosis (strain ATCC 25618 / H37Rv)) (UniProt P9WIL5). Description: Coupled enzyme confirmation of inhibitors against recombinant Mtb PanC (AID 375).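 Also: 0% = full reaction with vehicle and 100% = no enzyme background.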 Conditions: coupled enzyme assay; at 10 µM, stronger effect = higher value.
Pantothenate synthetase (Mycobacterium tuberculosis (strain ATCC 25618 / H37Rv)), sequence (P9WIL5 whole entry, looked up): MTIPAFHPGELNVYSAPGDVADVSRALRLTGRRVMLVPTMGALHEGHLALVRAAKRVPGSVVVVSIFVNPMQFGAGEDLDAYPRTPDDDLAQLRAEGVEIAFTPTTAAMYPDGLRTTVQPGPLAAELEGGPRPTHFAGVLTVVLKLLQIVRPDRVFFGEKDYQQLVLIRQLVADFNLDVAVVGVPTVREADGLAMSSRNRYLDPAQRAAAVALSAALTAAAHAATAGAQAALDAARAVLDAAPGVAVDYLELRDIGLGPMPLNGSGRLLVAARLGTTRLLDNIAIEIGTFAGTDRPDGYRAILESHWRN
Broadly, the inhibition is the share of the control response that was lost under treatment. Take `O=C(c1cnc2n(c1=O)CCS2)N(C1CCCCC1)C1CCCCC1`: the inhibition is 0%.
In the case of `Cc1csc2ncc(C(=O)N3CCc4ccccc43)c(=O)n12`, the inhibition was 6%.
For the compound `CCN(CCCNS(=O)(=O)c1ccc2c(c1)oc(=O)n2C)c1cccc(C)c1`, the inhibition is 0%.
Turning to `O=C(C1CCCN(S(=O)(=O)c2cccnc2)C1)N1CCn2c1nc1ccccc12` (stereo not given), the inhibition is 0%.
As to `COc1cc(C2C(C#N)=C(C)NC3=C2C(=O)CC(C)(C)C3)ccc1O` (stereo not given), the inhibition is 0%.
Consider `COc1cc(C(=O)Nc2cc(-c3ccccc3)[nH]n2)cc(OC)c1OC`, for which the inhibition is 5%.
As to `CCSC(SCC)[C@H](O)[C@@H](O)[C@H](O)[C@H](O)CO`, the inhibition was 2%.
In the case of `CCOC(=O)Cn1c(CCC(=O)O)ccc1-c1ccc(F)cc1`, the inhibition is 3%.
In the case of `CN(C)C(=O)CSc1nnc2sc3ccccc3n12`, the inhibition is 0%.
For the compound `O=C(/C=N/O)NCc1ccncc1`, the inhibition is 1%.
Turning to `Cc1c(C)c2ccc(OC3CCCCC3=O)cc2oc1=O` (stereo not given), the inhibition was 2%.
`CC1CCc2nn(CC(=O)Nc3ccc(F)cc3F)cc2C1` (stereo not given): the inhibition is 5%.
Regarding `CCCCCCn1c(SCCCC)nc2c1c(=O)[nH]c(=O)n2C`, the inhibition was 4%.
On to `COc1ccc(N(CC(=O)Nc2ccc3c(c2)OCCO3)S(=O)(=O)c2cccnc2)cc1`, for which the inhibition is 0%.
Turning to `CCCNC(=O)c1ccccc1C(=O)NCCC`, the inhibition was 0%.
Consider `COc1ccc(N2C(N)=C(C#N)C(c3cccnc3)C3=C2CC(C)(C)CC3=O)cc1` (stereo not given), for which the inhibition was 0%.
`Cn1c(=O)c(=O)n(C)c2cc(S(=O)(=O)N3CCCCC3)ccc21`: the inhibition was 14%.
With `O=C(NC1CCCC1)C(c1ccco1)N(Cc1ccccc1)C(=O)c1csnn1` (stereo not given), the inhibition is 0%.
`COC(=O)c1cc(=O)n2c(-c3ccc(OC)cc3)csc2n1`: the inhibition was 3%.
Turning to `N#Cc1c(NC(NC(=O)c2ccco2)C(=O)c2ccccc2)sc2c1CCCC2` (stereo not given), the inhibition is 2%.
Consider `COCCNC(=O)CCc1nc(-c2ccccc2)no1`, for which the inhibition was 0%.
Turning to `Cc1ccc(C)c(/C(O)=C2\C(=O)C(=O)N(CCCN3CCOCC3)C2c2cccnc2)c1` (stereo not given), the inhibition is 2%.
On to `CC(=O)Nc1c(C(=O)O)[nH]c2ccccc12`, for which the inhibition is 0%.
Regarding `COc1cccc(NC(=O)NC2(C(F)(F)F)Oc3ccccc3O2)c1`, the inhibition was 0%.
In the case of `CCOCCCNC(=O)C(c1ccccc1)N(Cc1ccc2c(c1)OCO2)C(=O)CNC(C)=O` (stereo not given) it was 1%; in that of `C=Cn1nc(C)c2ccccc2c1=O`, 0%; in that of `C/C(=C\C(=O)c1ccc(F)cc1)Nc1ccc(N2CCOCC2)cc1`, 0%.
For `COc1ccc(-c2noc(CCCC(=O)O)n2)cc1`, the inhibition is 8%.
For `COc1ccccc1N1CCN(CC(O)COc2cccc3ccccc23)CC1` (stereo not given), the inhibition is 3%.
For the compound `CCCn1c(=O)c2ccccc2n2c(SCc3cc(=O)n4ccsc4n3)nnc12`, the inhibition was 0%.
For `CCN(CCCNC(=O)C1CCCN(S(=O)(=O)c2cnc[nH]2)C1)c1ccccc1` (stereo not given), the inhibition is 1%.
For the compound `O=C(CCc1ccc(S(=O)(=O)N2CCOCC2)cc1)NCCc1ccccn1`, the inhibition is 0%.
As for `COCCn1c(C)c(C(=O)O)sc1=S`, the inhibition was 6%.
The figure for `Cc1ccc(-n2c3c(cc(C(=O)NCCCN4CCOCC4)c2=O)C(=O)CC(C)(C)C3)cc1` is 0%.
Consider `COc1ccc(Cl)cc1N1CC(c2nc3ccccc3[nH]2)CC1=O` (stereo not given), for which the inhibition is 6%.
On to `O=C(CCC(=O)N1CCN(S(=O)(=O)c2ccccc2)CC1)c1cccs1`, for which the inhibition is 9%.
`CCCCCCCCCCCCCCCC(O)C(N)CO` (stereo not given): the inhibition was 0%.
For `CCOC(=O)Cc1ccc(NS(=O)(=O)c2ccc(SC)cc2)cc1`, the inhibition is 0%.
For the compound `CCOC(=O)C1CCCN(S(=O)(=O)c2cccs2)C1` (stereo not given), the inhibition was 6%.
In the case of `COc1ccc(NC(=O)C2CCCCN2S(=O)(=O)c2ccc(F)cc2)cc1` (stereo not given), the inhibition is 0%.
